SMILES strings stand for the structures. This is part of a sample that, as a whole, favours compounds with a hit. Of some 83,000 tested, about 20% had one in any assay.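 For each line, cells grew in 96-well plates with the test compound present at a single concentration for 48 hours.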 Values without a mark were called inactive. Calls of active or inactive are those of the source. How the source made its calls: active means growth percent below 10; inactive means the rest.

The first assay deals with SK-MEL-5 melanoma. Kind of assay: NCI-60 one-dose screen, 48 h (100 = growth as untreated, 0 = no growth, -100 = all killed). As to conditions: 10 µM.
For the compound `CCCCCCCNc1nc(C=O)ncc1-c1ccc(C(F)(F)F)cc1`, the growth is 97.6%.

As to `C#Cc1ccc(-n2c(/C=C/c3ccc4ccccc4n3)nc3ncccc3c2=O)cc1`, the growth was -98.2% (active).

As to `O=C1c2ccc3c4c(ccc(c24)C(=O)N1CCNCc1ccccc1)C(=O)N(CCNCc1ccccc1)C3=O`, the growth is -97.9% (active).

As to `CCN(CC)Cc1cc(Nc2ccnc3cc(Cl)ccc23)ccc1OC`, the growth was 91.6%.

Regarding `Nc1ccc2c(c1)C1(CCC2)NC(=O)NC1=O` (centres undefined), the growth is 98.6%.

Regarding `O=C(Nc1cccc(Cl)c1)Nc1nccs1`, the growth is 89.7%.

Take `N=C(N)c1ccc(-c2ccc(-c3cccs3)s2)s1`: the growth is -9.08% (active).

Regarding `O=C1NC(=O)N(Cc2ccccc2)CC1Br` (centres undefined), the growth was 77.5%.

As for `COc1cc(C(=O)N2CCN(c3ccccc3OC)CC2)c(N)cc1OCCCN1CCN(c2ccccc2OC)CC1`, the growth was 44.4%.

For the compound `CN(C)CCN=c1nc2c(c(N)n1-c1ccccc1)c(=S)n(-c1ccccc1)c(=S)n2-c1ccccc1`, the growth is -98.8% (active).

Take `CCOC(=O)c1ccc(NC(=O)Nc2ncc(Cl)cc2Cl)cc1`: the growth is 104%.

Turning to `CN(C)N=Nc1nn(C(=O)Nc2ccc(Cc3ccccc3)cc2)c2ccccc12`, the growth was -37.5% (active).

Consider `CC(=O)N(C)c1ccc(Nc2ccc(Nc3ccc(N(C)C(C)=O)cc3)c3c2C(=O)c2ccccc2C3=O)cc1`, for which the growth is 79%.

As to `CCOC(=O)C1(CC(C)C)CCOC1=O` (centres undefined), the growth was 104%.

Consider `COc1ccc2c(c1)nc(N)c1c3cccnc3cn21`, for which the growth was -38.1% (active).

Regarding `CSCCCNC(=O)c1ccc2c(c1)/C(=C/c1[nH]c(C)cc1C)C(=O)N2`, the growth is 30.5%.

Regarding `COc1cc(Cl)cc(-c2nn(-c3cccc(NC(=O)Nc4ccc(Cl)c(Cl)c4)c3)cc2-c2ccncc2)c1`, the growth was 3.51% (active).

On to `CC1=C(N2CCOCC2)C(N2CCOCC2)=C(C)C(=O)C1=O`, for which the growth is 99.2%.

As for `COc1cc(-c2nc(Nc3nc4ccccc4s3)[nH]c(=O)c2C#N)cc(OC)c1O`, the growth was 106%.

In the case of `COc1ccc(CN2CCC(N3CCCC3=O)c3cc(Cl)ccc32)cc1` (centres undefined), the growth was 103%.

Regarding `CC(=O)O[C@]1(C)CC[C@H]2[C@H](CNCCc3ccc(Cl)cc3)C(=O)O[C@@H]2C2=C(C)C(=O)C[C@H]21`, the growth was 92.2%.

Take `COc1ccc(-c2nn(-c3cccc(NC(=O)Nc4cc(C(F)(F)F)cc(C(F)(F)F)c4)c3)cc2-c2ccncc2)cc1Cl`: the growth is -37.6% (active).

Take `CN(CCc1ccccn1)c1ccccc1`: the growth is 103%.

Turning to `COc1ccc(N=C2C(=Nc3ccc(OC)cc3)N(c3ccc(N(C)C)cc3)C(=S)N2c2ccc(OC)cc2)cc1`, the growth was 84.8%.

Take `COc1cc2nc(Nc3cccc(NC(C)=O)c3)nc(N)c2cc1OC`: the growth was 95.5%.

For the compound `C#Cc1ccc(-n2c(/C=C/c3ccc(Cl)c(F)c3)nc3ncccc3c2=O)cc1`, the growth was -97.5% (active).

As for `COc1cccc(Cn2c(-c3nonc3N)nc3ccccc32)c1`, the growth was 16.8%.

As for `c1ccc([I+]c2ccccc2)cc1`, the growth is 55.7%.

Consider `O=C(c1cccs1)c1ccccc1Cc1ccccc1`, for which the growth is 97.9%.

Turning to `COc1ccc(-c2ccc(-c3ccc(C(=N)N)cn3)o2)cc1`, the growth is 72.3%.

With `Nc1c(C(=O)Nc2cccc3ccccc23)sc2nc3c(cc12)C(=O)CCC3`, the growth is 12.2%.

Consider `COc1ccc(Nc2ccnc(NCCNc3ccnc4cc(Cl)ccc34)n2)cc1`, for which the growth was -50.8% (active).

Regarding `O=C(Nc1ccc(Cl)c([N+](=O)[O-])c1)Nc1nc2ccccc2s1`, the growth is 74.3%.

As to `COc1cc(C(=O)/C=C/c2cc(-c3cc(OC)c(OC)c(OC)c3)n[nH]2)cc(OC)c1OC`, the growth is 21.3%.

Turning to `CC(=O)N1C/C(=C/c2ccc(Cl)cc2)C(=O)/C(=C/c2ccc(Cl)cc2)C1`, the growth is -52.1% (active).

In the case of `COc1cc(/C=N/NC(=O)c2ccccc2Nc2cccc(C(F)(F)F)c2)cc(OC)c1OC`, the growth is 29.2%.

`O=C1N=NC2=C1c1c3ccccc3c(O)n1CC2`: the growth was 112%.

As for `CS(=O)(=O)Nc1cccc(-c2cc(-c3ccccc3Cl)c(C#N)c(N)n2)c1`, the growth was 30.9%.

`N#Cc1ncc(-c2ccc(C(F)(F)F)cc2)c(NCc2cc(C(F)(F)F)cc(C(F)(F)F)c2)n1`: the growth was 75.3%.

The next assay deals with UACC-62 melanoma. The assay is described as above. The conditions noted are these: 10 µM.
Consider `CCCCCCCNc1nc(C=O)ncc1-c1ccc(C(F)(F)F)cc1`, for which the growth is 116%.

For `C#Cc1ccc(-n2c(/C=C/c3ccc4ccccc4n3)nc3ncccc3c2=O)cc1`, the growth is -65.3% (active).

Turning to `O=C1c2ccc3c4c(ccc(c24)C(=O)N1CCNCc1ccccc1)C(=O)N(CCNCc1ccccc1)C3=O`, the growth is -31.6% (active).

As for `CCN(CC)Cc1cc(Nc2ccnc3cc(Cl)ccc23)ccc1OC`, the growth is 104%.

Regarding `Nc1ccc2c(c1)C1(CCC2)NC(=O)NC1=O` (centres undefined), the growth was 106%.

Turning to `O=C(Nc1cccc(Cl)c1)Nc1nccs1`, the growth is 79.8%.

For `N=C(N)c1ccc(-c2ccc(-c3cccs3)s2)s1`, the growth is -90.7% (active).

For the compound `O=C1NC(=O)N(Cc2ccccc2)CC1Br` (centres undefined), the growth was 72.8%.

Regarding `CN(C)CCN=c1nc2c(c(N)n1-c1ccccc1)c(=S)n(-c1ccccc1)c(=S)n2-c1ccccc1`, the growth was -90.3% (active).

As to `CCOC(=O)c1ccc(NC(=O)Nc2ncc(Cl)cc2Cl)cc1`, the growth was 87%.

Regarding `CN(C)N=Nc1nn(C(=O)Nc2ccc(Cc3ccccc3)cc2)c2ccccc12`, the growth was -8.25% (active).

Regarding `CC(=O)N(C)c1ccc(Nc2ccc(Nc3ccc(N(C)C(C)=O)cc3)c3c2C(=O)c2ccccc2C3=O)cc1`, the growth was 88.8%.

`CCOC(=O)C1(CC(C)C)CCOC1=O` (centres undefined): the growth was 96.7%.

On to `COc1ccc2c(c1)nc(N)c1c3cccnc3cn21`, for which the growth was 16%.

For the compound `CSCCCNC(=O)c1ccc2c(c1)/C(=C/c1[nH]c(C)cc1C)C(=O)N2`, the growth is 15.6%.

On to `COc1cc(Cl)cc(-c2nn(-c3cccc(NC(=O)Nc4ccc(Cl)c(Cl)c4)c3)cc2-c2ccncc2)c1`, for which the growth is 4.38% (active).

As for `CC1=C(N2CCOCC2)C(N2CCOCC2)=C(C)C(=O)C1=O`, the growth was 109%.

For the compound `COc1cc(-c2nc(Nc3nc4ccccc4s3)[nH]c(=O)c2C#N)cc(OC)c1O`, the growth was 102%.

As to `COc1ccc(CN2CCC(N3CCCC3=O)c3cc(Cl)ccc32)cc1` (centres undefined), the growth is 85.2%.

For the compound `CC(=O)O[C@]1(C)CC[C@H]2[C@H](CNCCc3ccc(Cl)cc3)C(=O)O[C@@H]2C2=C(C)C(=O)C[C@H]21`, the growth is 97.9%.

On to `COc1ccc(-c2nn(-c3cccc(NC(=O)Nc4cc(C(F)(F)F)cc(C(F)(F)F)c4)c3)cc2-c2ccncc2)cc1Cl`, for which the growth is 7.55% (active).

As to `CN(CCc1ccccn1)c1ccccc1`, the growth was 98%.

For the compound `COc1ccc(N=C2C(=Nc3ccc(OC)cc3)N(c3ccc(N(C)C)cc3)C(=S)N2c2ccc(OC)cc2)cc1`, the growth is 98.2%.

For `COc1cc2nc(Nc3cccc(NC(C)=O)c3)nc(N)c2cc1OC`, the growth is 91.7%.

Take `COc1cccc(Cn2c(-c3nonc3N)nc3ccccc32)c1`: the growth is 33.9%.

For the compound `c1ccc([I+]c2ccccc2)cc1`, the growth is 106%.

For the compound `O=C(c1cccs1)c1ccccc1Cc1ccccc1`, the growth is 90.1%.

Take `Nc1c(C(=O)Nc2cccc3ccccc23)sc2nc3c(cc12)C(=O)CCC3`: the growth was 43.2%.

In the case of `COc1ccc(Nc2ccnc(NCCNc3ccnc4cc(Cl)ccc34)n2)cc1`, the growth is 74.9%.

`O=C(Nc1ccc(Cl)c([N+](=O)[O-])c1)Nc1nc2ccccc2s1`: the growth is 70%.

As to `CC(=O)N1C/C(=C/c2ccc(Cl)cc2)C(=O)/C(=C/c2ccc(Cl)cc2)C1`, the growth is -74.6% (active).

As for `COc1cc(/C=N/NC(=O)c2ccccc2Nc2cccc(C(F)(F)F)c2)cc(OC)c1OC`, the growth was 10.3%.

As to `O=C1N=NC2=C1c1c3ccccc3c(O)n1CC2`, the growth is 96.4%.

On to `CS(=O)(=O)Nc1cccc(-c2cc(-c3ccccc3Cl)c(C#N)c(N)n2)c1`, for which the growth is 42.8%.

Take `N#Cc1ncc(-c2ccc(C(F)(F)F)cc2)c(NCc2cc(C(F)(F)F)cc(C(F)(F)F)c2)n1`: the growth is 19.4%.

These data come from PubChem BioAssay (NCI).
